About 320 (0.49%) of roughly 65,000 compounds were called active.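 The calls were made as follows: active = ranked among the strongest by inhibition in the single 10 µM screen, a fixed top-ranked set picked for dose follow-up; inactive = the rest, inconclusive results apart.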 The full list was thinned out, with actives kept by preference.
Tested on: mevalonate kinase [Streptococcus pneumoniae D39]
Assay: S. pneumoniae MK inhibitors, primary screen, biochemical, PK/LDH-coupled NADH absorbance (AID 555)
Conditions: purified MK, PK/LDH-coupled NADH absorbance 340 nm, at 10 µM, stronger effect = higher value
[1] = measured here: pilot screen replicates

SMILES	inhibition	inhibition [1] [%]
CC(C)c1ccc(O)c(CN2CCN(c3ccccc3)CC2)c1	0% (inactive)	–
COc1ccc(CN2CCN(c3ccccc3F)CC2)c(OC)c1	43% (active)	1.5
COc1ccccc1CN1CCN(C(=O)Cc2ccccc2)CC1	53% (active)	0
Fc1cccc(F)c1CN1CCN(Cc2c(F)cccc2F)CC1	2% (inactive)	–
CC(=NCC1CCCO1)c1c(O)n(-c2ccccc2)c(=O)[nH]c1=O (configuration not stated)	4% (inactive)	–
CCN1CCN(C(=O)Cc2coc3cc(C)cc(C)c23)CC1	5% (inactive)	–
CCC(=NCc1ccco1)c1c(O)n(Cc2ccccc2)c(=O)[nH]c1=O	12% (inactive)	–
CN1CCN(Cc2ccccc2C(F)(F)F)CC1	6% (inactive)	–
CCOC(=O)c1c(-c2ccccc2)oc2ccc(OC(=O)N(C)C)cc12	0% (inactive)	–
COC(=O)COc1cc(C)cc2oc(=O)c3c(c12)CCCC3	6% (inactive)	–

From PubChem BioAssay AID555 (SRMLSC, 2006)
